Reference: PubChem BioAssay AID504911 (Southern Research Specialized Biocontainment Screening …, 2011)
Entries with a potency or affinity are not part of this list. The source made the active and inactive calls. How the calls were made is not given here.

assay: THP-1 cell cytotoxicity, cytotoxicity control, set 4 (AID 504911); conditions: THP-1 cytotoxicity; series mostly up to 100 µM; viability: at the top concentration

Row | SMILES | viability
1 | Cc1[nH]c(=S)[nH]c(=O)c1C | 113% (inactive)
2 | Cc1c[nH]c(=S)[nH]c1=O | 81.8% (inactive)
3 | Cc1cnc(SCC(=O)NC2CCCCC2)[nH]c1=O | 111% (inactive)
4 | Cc1cc(=O)[nH]c(=S)[nH]1 | 91.6% (inactive)
5 | CCC(Sc1nc2c(c(=O)[nH]1)CCC2)C(=O)Nc1cccc(OC)c1 (centres undefined) | 90.2% (inactive)
6 | CN1CCC(NC(=O)CSc2nc3ccccc3c(=O)[nH]2)CC1 | 117% (inactive)
7 | CCOC(=O)CSc1nc(C)c(C)c(=O)[nH]1 | 92.5% (inactive)
8 | COc1ccc(NC(=O)CSc2nc3ccccc3c(=O)[nH]2)cc1 | 111% (inactive)
9 | Cc1nc(SCC(N)=O)[nH]c(=O)c1C | 110% (inactive)
10 | Cc1nc(SCC(=O)NCCC(C)C)[nH]c(=O)c1C | 97% (inactive)
11 | NC[C@H]1O[C@H](O[C@H]2[C@H](O)[C@@H](O[C@H]3O[C@H](CO)[C@@H](O)[C@H](N)[C@H]3O)[C@H](N)C[C@@H]2N)[C@H](O)[C@@H](O)[C@@H]1O | 108% (inactive)
12 | O=c1[nH]c(=S)[nH]c2ccccc12 | 92.2% (inactive)
13 | NC(=O)CSc1nc2ccccc2c(=O)[nH]1 | 84.8% (inactive)
14 | COC(=O)c1ccc(CNc2c(N3CCCC3)c(=O)c2=O)cc1 | 92.3% (inactive)
